From PubChem BioAssay (EPA / NIEHS)
Active and inactive are the calls of the source. Rule for the calls: active = hit-call score of the fitted dose curve at least 0.9, where 1 is the maximum; inconclusive = response in the unintended direction; inactive = score below 0.9.

Assay: Tanguay_ZF_120hpf_ActivityScore_legacy: (Legacy) Oregon State University Tanguay Lab 120 Hour Post-fertilization zebrafish Assay Score for Activity (AID 2283742);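 for AC50: dechorionated Tropical 5D wild-type zebrafish embryos held singly per well; static exposure from 6 hpf until 120 hpf at 28 °C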
Method in brief: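 In this whole-embryo screen, dechorionated zebrafish were exposed from 6 hpf until 120 hpf at 28C under a 0.64% DMSO vehicle. Developmental malformations and death were recorded by brightfield microscopy as binary endpoints.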

SMILES	outcome	AC50
CC(C)Oc1cc(-n2nc(C(C)(C)C)oc2=O)c(Cl)cc1Cl	inactive	–
N#CC(CCc1ccc(Cl)cc1)(Cn1cncn1)c1ccccc1 (stereo not given)	inactive	–
CCCCNC(=O)OCC#CI	–	15800 nM (active)
Cc1cc(Cl)ccc1OCC(=O)O	inactive	–
COc1cnc(OC)n2nc(NS(=O)(=O)c3c(OCC(F)F)cccc3C(F)(F)F)nc12	inactive	–
Cc1c(F)c(F)c(COC(=O)C2C(/C=C(\Cl)C(F)(F)F)C2(C)C)c(F)c1F (stereo not given)	–	20900 nM (active)
CCON=C(CC)C1=C(O)CC(c2c(C)cc(C)cc2C)CC1=O (stereo not given)	inactive	–
C#CCOS(=O)OC1CCCCC1Oc1ccc(C(C)(C)C)cc1 (stereo not given)	inactive	–
C=CC1(C)OC(=O)N(c2cc(Cl)cc(Cl)c2)C1=O (stereo not given)	inactive	–
CCNc1nc(Cl)nc(NC(C)C)n1	inactive	–
CC(Oc1ccc(Cl)cc1Cl)C(=O)O (stereo not given)	inactive	–
CCCCC(CC)COC(=O)c1ccccc1C(=O)OCC(CC)CCCC (stereo not given)	inactive	–
CC(C)C1(C)N=C(c2nc3ccccc3cc2C(=O)O)NC1=O (stereo not given)	inactive	–
CS/C(C)=N/OC(=O)N(C)SN(C)C(=O)O/N=C(\C)SC	inactive	–
COc1nc(NC(C)C)nc(NC(C)C)n1	inactive	–
COC(=O)c1ccccc1C(=O)OC	inactive	–
CCOc1cc(Oc2ccc(C(F)(F)F)cc2Cl)ccc1[N+](=O)[O-]	inactive	–
CNC(=O)ON=CC(C)(C)SC	–	3.17 nM (active)
CCCCOC(=O)c1ccccc1C(=O)OCCCC	inactive	–
COC(=O)C(C)Oc1ccc(Oc2ccc(Cl)cc2Cl)cc1 (stereo not given)	inactive	–
N#Cc1cc(Br)c(O)c(Br)c1	–	23800 nM (active)
COC(=O)N(OC)c1ccccc1COc1ccn(-c2ccc(Cl)cc2)n1	–	409 nM (active)
OC(c1ccc(Cl)cc1)(c1cncnc1)c1ccccc1Cl (stereo not given)	inactive	–
CCc1nn(C)c(C(=O)NCc2ccc(C(C)(C)C)cc2)c1Cl	–	2810 nM (active)
Cc1ccc(-c2c(Cl)nc(C#N)n2S(=O)(=O)N(C)C)cc1	–	2270 nM (active)
